Inconclusive results are not listed. Unmarked numbers belong to inactive results. Activity calls are given as the source filed them. Calls come from the whole dose curve; as a rule, active = well fitted cell-killing curve with a large enough effect; inconclusive = small, poorly fitted or top-dose-only effect, or effect the other way; inactive = no such curve, though single readings can be large or run the other way.
% is set by controls: 0 for no effect and ±100 for the full control effect; potency is the fitted concentration of half-maximal effect.

The subject of the assay is HeLa. The assay can be described thus: Confirmatory qHTS for gynecologic anti-cancer compounds from libraries of approved drugs and bioactive compounds. Note: nearly all actives have a fitted effect of over 55% in size. Conditions: gynecologic cancer cell panel viability, ATPlite luminescence, 48 h; series mostly up to 57.6 µM. A digest of the protocol: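 Viability is measured as ATP-dependent luciferase light using ATPlite, read 15 min after reagent addition at room temperature. Compounds, in DMSO, span 57.5 uM down to 0.977 nM over 11 threefold steps for 48 h.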
Turning to `COC(C(=O)N1Cc2[nH]nc(NC(=O)c3ccc(N4CCN(C)CC4)cc3)c2C1)c1ccccc1` (configuration not stated), the Potency was 243 nM (active).
On to `CC[C@H](Nc1ncnc2nc[nH]c12)c1nc2cccc(F)c2c(=O)n1-c1ccccc1`, for which the activity change, negative = viability loss is 0.732% [at 10.7 µM].
`Cc1cnc(CNC(=O)c2c(=O)c3ccc(N4CCCN(C)CC4)nc3n3c2sc2ccccc23)cn1`: the activity change, negative = viability loss is -3.33% [at 10.7 µM].
`Cc1ccc(C(=O)N(CCCN)C(c2oc3cc(Cl)ccc3c(=O)c2Cc2ccccc2)C(C)C)cc1` (configuration not stated): the Potency was 13.7 nM (active).
On the same count and under the same terms, as for `Cc1nc(N)sc1-c1ccnc(Nc2ccc(N3CCOCC3)cc2)n1`, the figure is 2170 nM (active); as for `CC(=O)Nc1cccc(-n2c(=O)n(C3CC3)c(=O)c3c(Nc4ccc(I)cc4F)n(C)c(=O)c(C)c32)c1`, “inactive”; as for `CC[C@@]1(O)C(=O)OCc2c1cc1n(c2=O)Cc2cc3c(CN(C)C)c(O)ccc3nc2-1`, 8630 nM (active).
Still for that read-out and setting: as for `CC[C@]1(O)C[C@H]2CN(CCc3c([nH]c4ccccc34)[C@@](C(=O)OC)(c3cc4c(cc3OC)N(C=O)[C@H]3[C@@](O)(C(=O)OC)[C@H](OC(C)=O)[C@]5(CC)C=CCN6CC[C@]43[C@@H]65)C2)C1`, the figure is 273 nM (active); as for `Cc1cc(C(=O)N2CCN(c3cccc(Cl)c3)CC2)n(-c2ccccc2)n1`, 2170 nM (active).
Regarding `CNC(=O)c1ccccc1Sc1ccc2c(/C=C/c3ccccn3)n[nH]c2c1`, the Potency is 3060 nM (active).
For `S=c1nc[nH]c2nc[nH]c12`, the Potency was 3430 nM (active).
On to `CC1=C(CO)C(=O)O[C@@H]([C@@H](C)[C@H]2CC[C@H]3[C@@H]4C[C@H]5O[C@]56[C@@H](O)C=CC(=O)[C@]6(C)[C@H]4CC[C@]23C)C1`, for which the Potency is 2110 nM (active).
For `Cc1nc2ccc(CN(C)c3ccc(C(=O)NC(CCC(=O)O)C(=O)O)s3)cc2c(=O)[nH]1` (configuration not stated), the Potency was 54.4 nM (active).
The same measure, in the same setting: as for `NC(=O)Nc1cc(-c2cccc(F)c2)sc1C(=O)NC1CCCNC1` (configuration not stated), the figure is 1220 nM (active); as for `CN1CCN(Cc2ccc(NC(=O)Nc3ccc(Oc4cc(NC(=O)C5CC5)ncn4)cc3)cc2C(F)(F)F)CC1`, 306 nM (active); as for `COc1c(C)c2c(c(O)c1C/C=C(\C)CCC(=O)OCCN1CCOCC1)C(=O)OC2`, 2430 nM (active).
For `COc1cccc2c1C(=O)c1c(O)c3c(c(O)c1C2=O)C[C@@](O)(C(=O)CO)C[C@@H]3O[C@H]1C[C@H](N)[C@H](O)[C@H](C)O1`, the Potency was 6850 nM (active).
Consider `CN1C2CCC1CC(OC(=O)[C@H](CO)c1ccccc1)C2` (some centres not stated), for which the Potency entry is “inactive”.
Turning to `COc1cc2nccc(Oc3ccc(NC(=O)C4(C(=O)Nc5ccc(F)cc5)CC4)cc3)c2cc1OC`, the Potency is 13700 nM (active).
Turning to `CNC(=O)c1ccccc1Nc1nc(Nc2ccc(N3CCOCC3)cc2OC)ncc1Cl`, the Potency was 769 nM (active).
Regarding `CCCc1nn(C)c2c(=O)[nH]c(-c3cc(S(=O)(=O)N4CCN(C)CC4)ccc3OCC)nc12`, the Potency result is “inactive”.
In the case of `CC(=O)OC12COC1CC(O)C1(C)C(=O)C(O)C3=C(C)C(OC(=O)C(O)C(NC(=O)OC(C)(C)C)c4ccccc4)CC(O)(C(OC(=O)c4ccccc4)C21)C3(C)C` (configuration not stated), the Potency is 9.7 nM (active).
For the molecule `CC(C)C[C@H](NC(=O)[C@H](CCc1ccccc1)NC(=O)CN1CCOCC1)C(=O)N[C@@H](Cc1ccccc1)C(=O)N[C@@H](CC(C)C)C(=O)[C@@]1(C)CO1`, the Potency was 10900 nM (active).
On to `O=C(c1ccc(/C=C/c2n[nH]c3ccccc23)cc1)N1CCNCC1`, for which the Potency is 3430 nM (active).
On to `CCc1c2c(nc3ccc(OC(=O)N4CCC(N5CCCCC5)CC4)cc13)-c1cc3c(c(=O)n1C2)COC(=O)[C@]3(O)CC`, for which the Potency result is “inactive”.
For the molecule `COc1cc(N2CCC(N3CCN(C)CC3)CC2)ccc1Nc1ncnc(Nc2ccccc2S(=O)(=O)C(C)C)n1`, the Potency is 8630 nM (active).
For `Cc1cnc(Nc2ccc(CN3CCOCC3)cc2)nc1Nc1cccc(S(=O)(=O)NC(C)(C)C)c1`, the Potency was 2170 nM (active).
Same read-out and setting: as for `Cc1nc(N)nc(N)c1-c1ccc(Cl)c(Cl)c1`, the figure is 3060 nM (active); as for `Cc1cc(Nc2cc(N3CCN(C)CC3)nc(/C=C/c3ccccc3)n2)n[nH]1`, 1720 nM (active).
In the case of `COc1cc2nccc(Oc3ccc(NC(=O)Nc4cc(C)on4)c(Cl)c3)c2cc1OC`, the Potency is 15300 nM (active).
As to `NC(=O)c1cccc2cn(-c3ccc([C@@H]4CCCNC4)cc3)nc12`, the Potency entry was “inactive”.
With `O=C(c1ccc(F)c(F)c1Nc1ccc(I)cc1F)N1CC(O)([C@@H]2CCCCN2)C1`, the Potency is 21700 nM (active).
As for `CC(C)Oc1ccc2c(=O)c(-c3ccccc3)coc2c1`, the Potency was 21700 nM (active).
`CC(C)Nc1cc(-c2c[nH]c(C(=O)N[C@H](CO)c3cccc(Cl)c3)c2)c(Cl)cn1`: the Potency is 21700 nM (active).
Consider `CC(=O)NCC(=O)N1C2CCC1c1cc(Nc3ncc(C(F)(F)F)c(NC4CCC4)n3)ccc12` (configuration not stated), for which the Potency is 1090 nM (active).
Still for that read-out and setting: as for `COc1cc(Nc2ncc3c(n2)-c2ccc(Cl)cc2C(c2c(F)cccc2OC)=NC3)ccc1C(=O)O`, the figure is 685 nM (active).
`COCCOc1ccc2c(c1)ncn2-c1ccc2cccc(N3CCC(N)CC3)c2n1`: the Potency was 12200 nM (active).

(Values after PubChem BioAssay AID1345085 (National Center for Advancing Translational Sciences (NCATS), 2018).)
